Laboratory results published in PubChem BioAssay (NCATS).
Records with an inconclusive call do not appear. Unmarked numbers belong to inactive results. Active and inactive are the calls of the source. The call rests on the fitted dose curve. Numbered stars: 1 amine (or outer) side, 2 acyl side, 3 side chain; on linkers, the order of the positions; unused ones are H or OH. Bridge positions count the residues as written; N and C are the ends. Square brackets hold non-standard residues; d marks the D form. Peptide text beside a SMILES is read from it. * marks the point of attachment. X6 = NC1=N[C@@H](O)C[C@H]([C@H](N[*:1])C(=O)[*:2])N1; ΔAla(Z-3-ureido) = NC(=O)N/C=C(\N)C(=O)O; β3hOrn = NCCC[C@H](N)CC(=O)*; Dap = NC[C@H](N)C(=O)O

assay: Primary qHTS for Vero E6 cytotoxicity: counterscreen for inhibitors of SARS-S pseudo-typed particle cell entry (AID 1479150); details: cell viability; series mostly up to 57.1 µM; activity change, negative = cytotoxicity: at the top concentration
On the % scale 0 is the no-effect control and ±100 the full control effect.

SMILES	activity change, negative = cytotoxicity	outcome
CNC[C@@H]1CC[C@@H](N)[C@@H](O[C@H]2[C@H](O)[C@@H](O[C@H]3OC[C@](C)(O)[C@H](NC)[C@H]3O)[C@H](N)C[C@@H]2N)O1	-4.45%	–
CO[C@H]1C[C@@H]2CC[C@@H](C)[C@@](O)(O2)C(=O)C(=O)N2CCCC[C@H]2C(=O)O[C@H]([C@H](C)C[C@@H]2CC[C@@H](OC(=O)C(C)(CO)CO)[C@H](OC)C2)CC(=O)[C@H](C)/C=C(\C)[C@@H](O)[C@@H](OC)C(=O)[C@H](C)C[C@H](C)/C=C/C=C/C=C/1C	-7.47% [at 26.4 µM]	–
CC(=O)OC1CCC2(C)C(=CCC3C2CCC2(C)C(c4cccnc4)=CCC32)C1 (stereo not drawn)	3.83%	–
CC(C)(C)NCC(O)COc1ccccc1C#N (stereo not drawn)	3.26%	–
CCOc1ccc(Cc2cc([C@@H]3O[C@H](CO)[C@@H](O)[C@H](O)[C@H]3O)ccc2Cl)cc1	–	inactive
CO/N=C(\C(=O)N[C@@H]1C(=O)N2C(C(=O)O)=C(CSc3cnns3)CS[C@H]12)c1csc(N)n1	-8.95%	–
O=P(O)(O)OP(=O)(O)O	–	inactive
CC1(C)S[C@@H]2[C@@H](N3C(=O)[C@@H](c4ccccc4)NC3(C)C)C(=O)N2[C@H]1C(=O)O	4.88%	–
CNCC(O)c1ccc(OC(=O)C(C)(C)C)c(OC(=O)C(C)(C)C)c1 (stereo not drawn)	-3.94%	–
CCCCC(=O)O	-4.46%	–
NCCC[C@H](N)CC(=O)N[C@H]1CNC(=O)[C@H]([C@H]2C[C@H](O)N=C(N)N2)NC(=O)/C(=C/NC(N)=O)NC(=O)[C@H](CO)NC(=O)[C@H](CO)NC1=O (β3hOrn-[Dap]SS[ΔAla(Z-3-ureido)][X6]; lactam 1-C)	–	inactive
CS(=O)(=O)n1cc2c(n1)CN([C@H]1CO[C@H](c3cc(F)ccc3F)[C@@H](N)C1)C2	-1.67%	–
CO/N=C(\C(=O)N[C@@H]1C(=O)N2C(C(=O)O)=C(Cn3ccc(=N)n3CCO)CS[C@H]12)c1csc(N)n1	-9.31%	–
CN[C@H]1C(=O)N[C@@H]2Cc3ccc(cc3)Oc3cc4cc(c3O[C@@H]3O[C@H](C(=O)O)[C@@H](O)[C@H](O)[C@H]3NC(=O)CCCCCCCCC(C)C)Oc3ccc(cc3Cl)[C@@H](O)[C@@H]3NC(=O)[C@H](NC(=O)[C@@H]4NC(=O)[C@@H](NC2=O)c2cc(cc(O)c2Cl)Oc2cc1ccc2O)c1ccc(O)c(c1)-c1c(O[C@H]2O[C@H](CO)[C@@H](O)[C@H](O)[C@@H]2O)cc(O)cc1[C@@H](C(=O)NCCCN(C)C)NC3=O	–	inactive [at 26.4 µM]
CNC(=O)OCc1cccc(COC(=O)NC)n1	–	inactive
CSCCNc1nc(SCCC(F)(F)F)nc2c1ncn2[C@@H]1O[C@H](COP(=O)(O)OP(=O)(O)C(Cl)(Cl)P(=O)(O)O)[C@@H](O)[C@H]1O	–	inactive
COC(=S)NCCn1c([N+](=O)[O-])cnc1C	-2.4%	–
O=C(O[C@H]1C[N+]2(CCCOc3ccccc3)CCC1CC2)C(O)(c1cccs1)c1cccs1	1.21%	–
O=C1C(c2[nH]c3ccc(S(=O)(=O)O)cc3c2O)=Nc2ccc(S(=O)(=O)O)cc21	–	inactive
CO[C@H]1/C=C\O[C@@]2(C)Oc3c(C)c(O)c4c(O)c(c5c(nc6cc(C)ccn65)c4c3C2=O)NC(=O)/C(C)=C\C=C/[C@H](C)[C@H](O)[C@@H](C)[C@@H](O)[C@@H](C)[C@H](OC(C)=O)[C@@H]1C	–	inactive
CN(C)/C(N)=N/C(=N)N	–	inactive [setting not given]
C[C@@H]1C[C@H]2[C@@H]3CCC4=CC(=O)C=C[C@]4(C)[C@@]3(F)[C@@H](O)C[C@]2(C)[C@@]1(O)C(=O)COP(=O)(O)O	–	inactive [at 11.4 µM]
CCCC(=O)O[C@]1(C(=O)COC(=O)CC)[C@@H](C)C[C@H]2[C@@H]3CCC4=CC(=O)C=C[C@]4(C)[C@@]3(F)[C@@H](O)C[C@@]21C	–	inactive
CC(CCc1ccc(O)cc1)NCC(O)c1ccc(O)cc1 (stereo not drawn)	2.68%	–
OC[C@H]1OC(O)C[C@@H](O)[C@@H]1O (stereo partly drawn)	–	inactive
CC1(C)S[C@@H]2[C@H](NC(=O)C(C(=O)Oc3ccc4c(c3)CCC4)c3ccccc3)C(=O)N2[C@H]1C(=O)O (stereo partly drawn)	-1.64%	–
C[C@H](CCC(=O)O)[C@H]1CC[C@H]2[C@@H]3[C@H](O)C[C@@H]4C[C@H](O)CC[C@]4(C)[C@H]3C[C@H](O)[C@]12C	–	inactive
NC[C@@H]1O[C@H](O[C@H]2[C@@H](O)[C@H](O[C@@H]3[C@@H](O)[C@H](N)C[C@H](N)[C@H]3O[C@H]3O[C@H](CO)[C@@H](O)[C@H](O)[C@H]3N)O[C@@H]2CO)[C@H](N)[C@@H](O)[C@@H]1O	-20.5% [at 0.573 µM]	–
